A selection: hits, their analogues and other compounds. The true share with any hit is near 3%.
PP5 primary: PP5 phosphatase inhibitors, primary screen, biochemical, fluorescence | actives 0.18% (n = 320,000) | purified PP5c, OMFP substrate fluorescence | inhibition, % at 6.7 µM | AID 1987, 2009 | Serine/threonine-protein phosphatase 5 (Homo sapiens), P53041;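 active means inhibition above the campaign's mean inhibition across all tested compounds plus 3 SD, cut at about 9.5% in these data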;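 further: 0% = DMSO only and 100% = 100 µM cantharidin control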
Target sequence (P53041 whole entry, looked up): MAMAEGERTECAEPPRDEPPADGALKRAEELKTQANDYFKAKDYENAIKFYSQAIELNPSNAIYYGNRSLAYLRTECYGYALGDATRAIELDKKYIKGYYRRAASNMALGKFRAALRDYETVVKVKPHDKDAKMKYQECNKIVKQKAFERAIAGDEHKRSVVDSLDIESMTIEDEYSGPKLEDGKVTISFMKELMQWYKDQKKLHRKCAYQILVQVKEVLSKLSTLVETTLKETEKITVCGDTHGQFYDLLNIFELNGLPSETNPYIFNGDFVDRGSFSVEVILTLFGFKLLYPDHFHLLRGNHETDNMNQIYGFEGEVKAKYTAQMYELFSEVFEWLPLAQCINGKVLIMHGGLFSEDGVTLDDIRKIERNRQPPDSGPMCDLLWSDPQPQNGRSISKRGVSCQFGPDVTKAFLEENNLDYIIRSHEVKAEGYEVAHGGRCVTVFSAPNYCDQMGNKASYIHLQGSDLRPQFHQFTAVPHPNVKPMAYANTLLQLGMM
pPAFAH FP inh: pPAFAH enzyme inhibitors, primary screen, biochemical, fluorescence polarization, human; recombinant pPAFAH, FP-rhodamine probe fluorescence polarization; inhibition, % at 3.39 µM; Platelet-activating factor acetylhydrolase (Homo sapiens), Q13093; actives 1.5% (n = 330,000);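 active means inhibition above the mean inhibition across the screen plus 3 SD, cut at about 25% in these data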;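 further: inhibitors block binding of the rhodamine activity-based probe so polarization drops; 0% = enzyme with DMSO and 100% = wells lacking pPAFAH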
PAFAH2 inh: PAFAH2 enzyme inhibitors, primary screen, biochemical, fluorescence polarization, human | recombinant PAFAH2, FP-rhodamine activity probe | inhibition, % at 3.39 µM | actives 0.99% (n = 340,000);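 active means inhibition above the mean over all tested compounds plus 3 SD, cut at about 30% in these data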;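 further: inhibitors block probe labeling of enzyme so polarization drops; 0% = enzyme with DMSO and 100% = wells lacking PAFAH2 protein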
PAFAH1B2 inh: PAFAH1B2 enzyme inhibitors, primary screen, biochemical, fluorescence polarization, human | Platelet-activating factor acetylhydrolase IB subunit alpha2 (Homo sapiens), P68402 | actives 1.2% (n = 340,000) | recombinant PAFAH1B2, FP-rhodamine activity probe | inhibition, % at 3.39 µM | AID 492953, 2010;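 active means inhibition above the mean of all tested compounds plus 3 SD, cut at about 24% in these data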;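 further: 0% = enzyme with DMSO and 100% = wells lacking PAFAH1B2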
CTSL1 counter: Fasciola hepatica cathepsin L1 inhibitors, primary screen, counter-screen for PFM18AAP inhibitor project, biochemical, QFRET, fluorogenic peptide substrate | AID 1906, 2009 | inhibition, % at 5.96 µM | recombinant F. hepatica cathepsin L1, Z-Leu-Arg-MCA fluorescence | actives 0.49% (n = 300,000);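 active means inhibition above the mean of all tested compounds plus 3 SD, set per screening campaign, cut at about 17% in these data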;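 further: 0% = plate median of test compound wells and 100% = 1 µM Z-Phe-Ala-diazomethylketone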
PAFAH1B3 FP inh: PAFAH1B3 enzyme inhibitors, primary screen, biochemical, fluorescence polarization, human. AID 492972, 2010. recombinant PAFAH1B3, FP-rhodamine probe. actives 0.28% (n = 340,000). inhibition, % at 3.39 µM. Platelet-activating factor acetylhydrolase IB subunit alpha1 (Homo sapiens), Q15102;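 active means inhibition above the screen-wide average of all tested compounds plus 3 SD, cut at about 25% in these data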;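 further: 0% = enzyme with DMSO only and 100% = wells lacking PAFAH1B3 protein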
An asterisk follows results filed as active; · = not tested or not shown.

SMILES	PP5 primary	pPAFAH FP inh	PAFAH2 inh	PAFAH1B2 inh	CTSL1 counter	PAFAH1B3 FP inh
COc1cccc(N2CCN(CC(=O)Nc3ccc(SC(F)F)cc3)CC2)c1	4	9	2	4	16	12
S=C1CC2CCCC(C2)N1 (configuration not stated)	·	·	1	8	·	5
CCOC(=O)c1oc2ccccc2c1CSc1nnnn1-c1ccccc1	0	26*	2	7	4	15
Cc1ccc(S(=O)(=O)N2CCN(C(=O)CSCc3ccc(C(C)C)cc3)CC2)cc1	5	18	-3	10	·	2
CC1CCc2sc(C(=O)N3CCN(c4ncccn4)CC3)cc2C1 (configuration not stated)	0	28*	5	0	4	-7
O=C(C1CCCN1C(=O)c1cccs1)N1CCN(S(=O)(=O)c2ccc(F)cc2)CC1 (configuration not stated)	-2	2	-3	29*	·	11
COc1ccc(NS(=O)(=O)c2ccc(NC(=O)c3ccc(CN4CCOCC4)cc3)cc2)cc1	0	21	-7	-4	0	5
CC(C)(CNC(=O)c1cccc(NS(=O)(=O)c2ccc(Br)cc2)c1)N1CCOCC1	-1	7	2	27*	-2	6
Cc1cc(NS(=O)(=O)c2ccc(NC(=O)CCCOc3cccc(C)c3C)cc2)no1	0	0	2	8	2	11
CCN(C(=O)CSc1cc(-c2ccccc2)c2ccc(OC)cc2n1)C1CCS(=O)(=O)C1 (configuration not stated)	4	26*	-4	3	1	10
O=c1[nH]c(/C=C\c2cccc(Cl)c2)nc(O)c1[N+](=O)[O-]	1	0	5	33*	5	12
CC1(CCCN2C(=O)c3ccccc3C2=O)OCCO1	2	-3	·	·	-1	·
O=C(Nc1ncccc1O)C1CCN(S(=O)(=O)c2ccc3ccccc3c2)CC1	1	3	11	-3	-2	-3
COc1ccc(Cl)cc1NC(=O)CN(C)C(=O)c1ccc(-n2cncn2)cc1	·	2	2	3	·	3
Oc1ccccc1CNc1cccc2cccnc12	3	34*	2	1	-1	14
CN1CCN(S(=O)(=O)c2ccc(Sc3nnnn3-c3ccccc3)c([N+](=O)[O-])c2)CC1	-5	-1	10	38*	0	9
CCOC(=O)N1CCN(C(=O)Nc2ccc(NC(=O)N3CCN(C(=O)OCC)CC3)cc2)CC1	3	-3	3	5	1	11
S=C(Nc1ccc(Cl)c(Cl)c1)N1CCCC1	0	2	3	0	3	-3
CCCC(=O)Nc1sc(-c2ccccc2)c(-c2ccccc2)c1C(=O)O	-2	6	5	42*	5	-1
C=CCC[C@H](Cc1ccc(F)cc1)C(=O)O[C@H](CNC(=O)[C@@H](CC=C)CC(=O)N(CCO)Cc1ccccc1)c1ccccc1	·	19	6	27*	·	5
NC(=O)/C(=N\OC(=O)c1ccco1)c1nc(-c2ccc(Br)cc2)cs1	5	32*	7	15	-7	25
CCOC(=O)c1c2c3c(cccc3n(C)c1=O)C(=O)c1ccccc1-2	1	31*	27	19	0	26*
Cc1ccc(C=C2C(Cl)=C(Cl)C(Cl)=C2Cl)cc1	-1	41*	·	·	-1	·
COc1ccc(C(=O)COC(=O)C(CCSC)NC(=O)COc2ccccc2)cc1 (configuration not stated)	-1	4	0	-1	-11	4
CCC(C)N(C(=O)C(F)(F)F)C(C(=O)NC1CCCCC1)c1ccncc1 (configuration not stated)	2	-5	7	5	1	0
SMILES	PP5 primary	pPAFAH FP inh	PAFAH2 inh	PAFAH1B2 inh	CTSL1 counter	PAFAH1B3 FP inh
Cc1[nH]n(-c2ccccc2)c(=O)c1C(C[N+](=O)[O-])c1ccc(Cl)cc1 (configuration not stated)	1	5	2	17	1	4
O=C(CCN1C(=O)/C(=C/c2ccccc2Cl)SC1=S)NNC(=O)c1cccnc1	-1	0	16	11	12	4
O=C(COC(=O)C12CC3CC(CC(Br)(C3)C1)C2)Nc1c(F)cccc1F	·	-5	11	35*	·	14
O=C(NCC1COc2ccccc2O1)C1CCN(S(=O)(=O)c2ccc(Cl)cc2)CC1 (configuration not stated)	1	4	-4	29*	·	2
N/C(=N\OS(=O)(=O)c1ccc2ccccc2c1)c1ccncc1	0	0	2	6	43*	6
CC(=NNC(=O)c1ccncc1)c1cc(Cl)ccc1Cl	·	·	0	8	·	2
COc1ccc(Cl)c2sc(N(CCN(C)C)C(=O)CCS(=O)(=O)c3ccc(C)cc3)nc12	2	1	5	-2	-2	5
N#Cc1c(NC(=O)CSc2ncccn2)oc(-c2ccccc2)c1-c1ccccc1	2	32*	1	12	8	6
Cc1ccc2c(c1)/C(=N/OC(=O)c1ccc(F)cc1)CCS2	1	4	2	19	-8	15
CN(C)c1ccc(NC(=O)c2ccc(COc3cccc(Cl)c3)o2)cc1	5	27*	23	4	-3	5
Cc1cc(C)c(CN2CCN(C(=O)Cn3cnc4c(OCc5ccccc5)ncnc43)CC2)c(C)c1	·	-54	-10	-3	·	2
COc1ccc(CNC(=O)NS(=O)(=O)c2ccc(C)cc2)cc1	0	-2	6	8	0	-1
Cc1ccc(N(C)C(=O)CN(C)S(=O)(=O)c2ccc3c(c2)n(C)c(=O)c(=O)n3C)cc1	1	1	0	9	-4	0
CCCCCCSc1nnc2[nH]c(=O)cc(N)n12	-2	1	2	26*	-1	4
C[C@@H](NC(=O)c1nc[nH]c1C(=O)N(C)Cc1ccccc1)c1ccccc1	-2	4	-13	3	·	3
COc1ccc(C(=O)/C=C/c2ccsc2)cc1CSCC(=O)O	0	2	2	2	1	3
COc1ccccc1NS(=O)(=O)c1cccc(NC(=O)CCNC(=O)c2ccccc2OC)c1	5	10	3	1	·	-1
CC(C)(c1ccc(O)c([N+](=O)[O-])c1)c1ccc(O)c([N+](=O)[O-])c1	·	·	1	26*	·	1
O=C(CC1C(=O)NCCN1Cc1cccc(C(F)(F)F)c1)NC1CCCCCC1 (configuration not stated)	3	10	4	7	5	-5
